Source: PubChem BioAssay (Tox21)
Inconclusive results are not listed. Entries that show only a call come without a potency. The source made the active and inactive calls. Unless noted, calls follow the shape of the full dose curve.

Assays:
[1] = Nuclear factor erythroid 2-related factor 2/antioxidant responsive element (Nrf2/ARE) small molecule agonists: luciferase reporter gene qHTS assay in human keratinocytes (AID 1919969); also: nearly all actives have a fitted effect of over 35% in size; also: potency is read from the fitted curve at half-maximal effect
[2] = target: Gonadotropin-releasing hormone receptor (Homo sapiens) (UniProt P30968); assay: Human gonadotropin-releasing hormone receptor (GnRHR) small molecule agonists, calcium flux assay in GnRHR-HEK293 cells (AID 1920063); also: nearly all actives have a fitted effect of over 35% in size
In short: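 We seeded human GnRHR-expressing HEK293 cells for 18 hours, loaded them with calcium dye for an hour at 37 C, added test compounds, and recorded fluorescence intensity kinetically for three minutes.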

[3] = G protein-coupled receptor (GPCR) small molecule agonists, calcium flux assay: HEK293 wild type cell line counter screen (AID 1920065)
In short: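 Calcium-sensitive dye, loaded 1 h at 37 C into cells cultured 18 h, reports compound-evoked calcium release as fluorescence (Ex/Em 480/540), measured over 3 min. Agonist mode; 15-point titrations, triplicate.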

[4] = p53 small molecule agonists, cell-based qHTS assay with rat liver microsomes (AID 1963578)
In short: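 Each plate received p53RE-bla cells, then compound, then rat liver microsomes and NADPH (both 0.5 mg/mL final). Plates were held 16 h at 37 C, and beta-lactamase activity was detected with LiveBLAzer over 2 h.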

[5] = p53 small molecule agonists, cell-based qHTS assay with rat liver microsomes: qHTS cell viability counter screen (AID 1963580); also: nearly all actives have a fitted effect of over 45% in size
In short: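 In HCT-116 cells carrying a p53 response element-bla reporter, compounds were metabolically activated in situ by rat liver microsomes with NADPH over 16 h. Cell ATP content then served as the cytotoxicity measure.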

[6] = p53 small molecule agonists, cell-based qHTS assay (AID 1963582; active = well fitted activation curve with a large enough effect in the signal ratio in the repeat runs, not every such curve was filed as active; the % refers to the signal ratio)
In short: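 In this cell-based concentration-response screen, a p53 response element drives beta-lactamase; cells received DMSO-borne compounds after 5 h culture and were incubated a further 16 h before FRET substrate development.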

[7] = target: 5-hydroxytryptamine receptor 2A (Homo sapiens) (UniProt P28223); assay: 5-hydroxytryptamine receptor 2A (HTR2A) small molecule antagonists, cell-based qHTS assay (AID 1963586); also: nearly all actives have a fitted effect of over 45% in size
In short: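 Antagonist-mode intracellular calcium assay: DOI (4 nM) added after 5 min compound pre-incubation at room temperature to dye-loaded HTR2A-CHO cells. Fluorescence followed for 3 min, sampled every second.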

[8] = target: Muscarinic acetylcholine receptor M1 (Homo sapiens) (UniProt P11229); assay: Cholinergic receptor muscarinic 1 (CHRM1) small molecule antagonists, cell-based qHTS assay (AID 1963588); also: nearly all actives have a fitted effect of over 40% in size; also: potency is read from the fitted curve at half-maximal effect
In short: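 CHRM1-CHO calcium-flux assay, antagonist mode. Cells were seeded 18 h, dye-loaded 1 h at 37 C and given compound for 5 min at RT, then acetylcholine was added at 50nM. FDSS fluorescence was read 3 min; 15 concentrations, three runs.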

[9] = target: Muscarinic acetylcholine receptor M1 (Homo sapiens) (UniProt P11229); assay: Cholinergic receptor muscarinic 1 (CHRM1) small molecule agonists, cell-based qHTS assay (AID 1963589); also: nearly all actives have a fitted effect of over 35% in size
In short: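 Measures agonist-induced intracellular calcium rise. Stable human CHRM1 CHO line, 1 h dye load at 37 C, compounds from DMSO, kinetic fluorescence read.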

[10] = target: Beta-2 adrenergic receptor (Homo sapiens) (UniProt P07550); assay: Adrenergic beta2 receptor (ADRB2) small molecule antagonists, cell-based qHTS assay (AID 1963592); also: series mostly up to about 92 µM; nearly all actives have a fitted effect of over 50% in size
In short: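 Cells (CHO, stable ADRB2 overexpression) incubated 18-20hr at 37C; compounds added from DMSO; agonist mix (1nM isoproterenol, 100uM IBMX, 25uM Ro-20-1724) added; 0.5hr RT; d2-cAMP and anti-cAMP-cryptate added; 1hr RT; 665/615 nm read.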

[11] = target: Beta-2 adrenergic receptor (Homo sapiens) (UniProt P07550); assay: Adrenergic beta2 receptor (ADRB2) small molecule agonists, cell-based qHTS assay (AID 1963593);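 also: CHO cells stably overexpressing human ADRB2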
In short: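 CHO cells stably over-expressing ADRB2 were plated overnight at 37C, then dosed with compounds plus a stimulation mix containing 100uM IBMX and 25uM Ro-20-1724 for 0.5hr at room temperature. cAMP was measured by HTRF competition, 1hr.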

[12] = target: D(2) dopamine receptor (Homo sapiens) (UniProt P14416); assay: Dopamine D2 receptor (DRD2) small molecule antagonists, cell-based qHTS assay (AID 1963595; active = well fitted inhibition curve with a large enough effect in the signal ratio in the repeat runs, with a control signal flat; the % refers to the signal ratio)
In short: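 HEK293 cells stably expressing DRD2 were preincubated with 0.1 mM Ro20-1724, then with compound for 10 min at room temperature. Cells were stimulated with 200 nM NKH477 plus 12 nM quinpirole for 30 min, and cAMP was read by HTRF.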

[13] = target: KiSS-1 receptor (Homo sapiens) (UniProt Q969F8); assay: Human kisspeptin (KISS1R) small molecule agonists, calcium flux assay in KISS1R-HEK293 cells (AID 1920064; active = well fitted activation curve with a large enough effect in the repeat runs)
In short: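 Kinetic calcium assay, 1 s sampling over 3 min at Ex/Em 480/540, in HEK293 cells engineered with human KISS1R; compounds delivered in DMSO after 1 h dye loading.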

[14] = p53 small molecule agonists, cell-based qHTS assay with human liver microsomes: qHTS cell viability counter screen (AID 1963579); also: nearly all actives have a fitted effect of over 45% in size
In short: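 Tox21 library compounds, delivered from DMSO stocks, were tested on p53RE-bla cells together with 0.5 mg/mL human liver microsomes and 0.5 mg/mL NADPH (final) over 16 h at 37 C; CellTiter-Glo luminescence served as the cytotoxicity measure.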

[15] = target: 5-hydroxytryptamine receptor 2A (Homo sapiens) (UniProt P28223); assay: 5-hydroxytryptamine receptor 2A (HTR2A) small molecule agonists, cell-based qHTS assay (AID 1963587); also: nearly all actives have a fitted effect of over 30% in size
In short: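 HTR2A-CHO cells, plated 18 h at 37 C/5% CO2, dye-loaded 1 h at 37 C; compounds in DMSO added by pin tool (agonist mode). Intracellular calcium flux read as kinetic fluorescence on FDSS over 2 min at 1 s intervals.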

[16] = target: D(2) dopamine receptor (Homo sapiens) (UniProt P14416); assay: Dopamine D2 receptor (DRD2) small molecule agonists, cell-based qHTS assay (AID 1963594); also: nearly all actives have a fitted effect of over 35% in size
In short: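 HEK293 cells stably expressing DRD2 were cultured 24 h at 37 C, then given Ro20-1724 (0.1 mM final) and compounds for 10 min at room temperature. NKH477 (200nM) was then added for 30 min. cAMP was read by HTRF.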

[17] = p53 small molecule agonists, cell-based qHTS assay: qHTS cell viability counter screen (AID 1963581); also: nearly all actives have a fitted effect of over 45% in size
In short: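 Following 5 h attachment, HCT-116 p53RE-bla cells took up compound for 16 h at 37 C; the reporter was read with B/G FRET substrate (2 h RT), and viability then via CellTiter-Glo ATP luminescence.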

[18] = cAMP Responsive Elements (CRE) small molecule antagonists, cell-based qHTS assay (AID 1963591; active = well fitted inhibition curve with a large enough effect in the signal ratio in the repeat runs, not every such curve was filed as active; the % refers to the signal ratio)
In short: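 HEK293T cells carrying a CRE-driven beta-lactamase reporter receive compound and NKH477 (0.25 uM final) for 3 h. Fluorescence from LiveBLAzer B/G FRET substrate is read after 2 h at room temperature.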

[19] = p53 small molecule agonists, cell-based qHTS assay with human liver microsomes (AID 1963577);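 also: p53 response element beta-lactamase reporter cells with liver microsomes plus NADPH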
In short: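 Metabolically competent format: test substances, human liver microsomes and NADPH (both 0.5 mg/mL final) incubated with p53RE-bla cells 16 h at 37 C. Beta-lactamase reporter signal then quantified by fluorescence.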

[20] = cAMP Responsive Elements (CRE) small molecule agonists, cell-based qHTS assay (AID 1963590)
In short: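 A CRE-responsive beta-lactamase reporter in HEK 293T cells was used. Treatment ran 3 h at 37 C; detection used LiveBLAzer B/G FRET substrate for 2 h at room temperature.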

Sequence of Muscarinic acetylcholine receptor M1 (Homo sapiens) (P11229 whole entry, looked up): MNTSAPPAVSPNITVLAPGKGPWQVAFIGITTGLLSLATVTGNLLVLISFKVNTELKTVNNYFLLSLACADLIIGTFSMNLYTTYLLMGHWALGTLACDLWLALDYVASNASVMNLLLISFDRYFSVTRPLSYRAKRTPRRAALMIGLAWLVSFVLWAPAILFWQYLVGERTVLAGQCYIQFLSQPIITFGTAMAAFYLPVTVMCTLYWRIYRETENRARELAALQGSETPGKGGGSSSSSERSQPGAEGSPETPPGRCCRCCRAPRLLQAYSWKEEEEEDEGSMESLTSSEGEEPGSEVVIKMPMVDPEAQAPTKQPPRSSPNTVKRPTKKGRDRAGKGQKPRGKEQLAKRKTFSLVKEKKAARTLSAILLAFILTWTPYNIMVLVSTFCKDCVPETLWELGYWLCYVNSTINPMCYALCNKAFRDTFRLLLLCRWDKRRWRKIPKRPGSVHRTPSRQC
Sequence of Beta-2 adrenergic receptor (Homo sapiens) (P07550 whole entry, looked up): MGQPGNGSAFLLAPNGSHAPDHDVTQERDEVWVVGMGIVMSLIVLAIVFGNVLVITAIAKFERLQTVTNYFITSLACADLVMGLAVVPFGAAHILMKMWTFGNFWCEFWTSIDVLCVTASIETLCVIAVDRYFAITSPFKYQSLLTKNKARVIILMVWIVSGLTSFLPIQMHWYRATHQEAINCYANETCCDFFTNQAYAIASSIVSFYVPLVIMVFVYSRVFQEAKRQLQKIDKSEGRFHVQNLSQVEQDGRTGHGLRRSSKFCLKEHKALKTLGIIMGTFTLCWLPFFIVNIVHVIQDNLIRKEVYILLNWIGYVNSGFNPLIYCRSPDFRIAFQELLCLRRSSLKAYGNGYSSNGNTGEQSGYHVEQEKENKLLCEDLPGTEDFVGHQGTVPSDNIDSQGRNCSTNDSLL
Sequence of Gonadotropin-releasing hormone receptor (Homo sapiens) (P30968 whole entry, looked up): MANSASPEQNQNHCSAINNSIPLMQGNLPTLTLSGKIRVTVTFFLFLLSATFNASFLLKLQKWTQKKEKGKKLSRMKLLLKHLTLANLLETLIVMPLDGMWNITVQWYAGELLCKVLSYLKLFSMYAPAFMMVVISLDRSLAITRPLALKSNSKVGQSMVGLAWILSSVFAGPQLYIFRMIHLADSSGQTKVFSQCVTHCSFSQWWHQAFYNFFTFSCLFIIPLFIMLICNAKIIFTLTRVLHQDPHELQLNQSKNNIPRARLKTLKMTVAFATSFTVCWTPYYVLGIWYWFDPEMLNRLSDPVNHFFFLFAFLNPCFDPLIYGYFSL
Sequence of 5-hydroxytryptamine receptor 2A (Homo sapiens) (P28223 whole entry, looked up): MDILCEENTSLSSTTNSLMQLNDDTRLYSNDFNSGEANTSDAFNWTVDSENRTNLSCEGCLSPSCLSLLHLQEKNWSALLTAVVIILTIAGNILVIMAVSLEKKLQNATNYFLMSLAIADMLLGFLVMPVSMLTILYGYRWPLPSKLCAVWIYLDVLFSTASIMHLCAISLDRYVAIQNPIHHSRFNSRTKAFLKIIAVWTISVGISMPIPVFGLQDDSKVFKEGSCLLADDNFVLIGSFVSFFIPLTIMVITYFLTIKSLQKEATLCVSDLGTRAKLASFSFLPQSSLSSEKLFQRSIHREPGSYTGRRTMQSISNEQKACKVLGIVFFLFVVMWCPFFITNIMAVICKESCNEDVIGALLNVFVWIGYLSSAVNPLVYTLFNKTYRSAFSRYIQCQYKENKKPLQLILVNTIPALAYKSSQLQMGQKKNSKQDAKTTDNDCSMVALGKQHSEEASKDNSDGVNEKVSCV
Sequence of KiSS-1 receptor (Homo sapiens) (Q969F8 whole entry, looked up): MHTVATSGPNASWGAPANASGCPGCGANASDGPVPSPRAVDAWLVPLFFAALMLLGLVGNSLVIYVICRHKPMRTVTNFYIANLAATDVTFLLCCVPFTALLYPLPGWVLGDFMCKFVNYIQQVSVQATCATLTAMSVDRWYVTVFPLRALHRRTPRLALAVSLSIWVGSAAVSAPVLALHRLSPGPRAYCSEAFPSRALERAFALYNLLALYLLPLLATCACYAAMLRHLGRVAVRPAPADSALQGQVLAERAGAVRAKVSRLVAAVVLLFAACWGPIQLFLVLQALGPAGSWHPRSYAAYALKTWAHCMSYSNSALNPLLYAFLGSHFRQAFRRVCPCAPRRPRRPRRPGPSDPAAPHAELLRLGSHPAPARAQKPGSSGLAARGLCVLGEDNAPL
Sequence of D(2) dopamine receptor (Homo sapiens) (P14416 whole entry, looked up): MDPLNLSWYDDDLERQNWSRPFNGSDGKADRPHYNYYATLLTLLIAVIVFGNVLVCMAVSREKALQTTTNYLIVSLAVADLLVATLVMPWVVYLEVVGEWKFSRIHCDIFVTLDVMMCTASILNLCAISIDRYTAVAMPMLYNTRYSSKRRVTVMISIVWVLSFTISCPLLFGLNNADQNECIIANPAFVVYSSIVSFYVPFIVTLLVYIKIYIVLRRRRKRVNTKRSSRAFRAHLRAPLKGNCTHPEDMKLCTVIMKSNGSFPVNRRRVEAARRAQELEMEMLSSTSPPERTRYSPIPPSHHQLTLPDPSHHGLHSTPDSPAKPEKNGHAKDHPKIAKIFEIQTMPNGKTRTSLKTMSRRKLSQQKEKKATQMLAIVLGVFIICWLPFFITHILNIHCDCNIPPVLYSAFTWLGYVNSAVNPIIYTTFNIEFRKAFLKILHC

| Structure (SMILES) | Potency [1] | Potency [2] | Potency [3] | Potency [4] | Potency [5] | Potency [6] | Potency [7] | Potency [8] | Potency [9] | Potency [10] | Potency [11] | Potency [12] | Potency [13] | Potency [14] | Potency [15] | Potency [16] | Potency [17] | Potency [18] | Potency [19] | Potency [20] |
| --- | --- | --- | --- | --- | --- | --- | --- | --- | --- | --- | --- | --- | --- | --- | --- | --- | --- | --- | --- | --- |
| CCC(C)(C)C(=O)OC1=C(c2ccc(Cl)cc2Cl)C(=O)OC12CCCCC2 | 9.69 µM (active) | inactive | inactive | inactive | inactive | inactive | inactive | inactive | inactive | inactive | inactive | inactive |  |  |  |  |  |  |  |  |
| c1cc[c]([Sb]([c]2ccccc2)[c]2ccccc2)cc1 | 12.2 µM (active) | inactive |  | inactive | inactive |  | inactive | inactive | inactive |  |  |  | inactive | inactive | inactive | inactive |  |  |  |  |
| CC(C)(C)C(=O)C(Oc1ccc(Cl)cc1)n1cncn1 (centres undefined) | inactive | inactive |  | inactive |  | inactive | inactive |  | inactive | inactive | inactive |  | inactive | inactive | inactive | inactive | inactive | inactive |  |  |
| COc1ccc(CN2CCNCC2)c(OC)c1OC | inactive |  | inactive | inactive | inactive | inactive |  |  |  | inactive | inactive |  | inactive | inactive |  | inactive | inactive | inactive | inactive | inactive |
| O=S1(=O)OCC2C(CO1)C1(Cl)C(Cl)=C(Cl)C2(Cl)C1(Cl)Cl (centres undefined) | 24.3 µM (active) |  | inactive | inactive | inactive |  | inactive | inactive | inactive |  | inactive | inactive | inactive | inactive | inactive | inactive | inactive |  | inactive |  |
| CN(C)C(=O)Oc1cc(OC(=O)N(C)C)cc(C(O)CNC(C)(C)C)c1 (centres undefined) | inactive | inactive |  | inactive | inactive | inactive |  |  |  | inactive | inactive | inactive | inactive | inactive |  |  | inactive | inactive |  | inactive |
| CC(C)(C)c1ccc(CSc2cnn(C(C)(C)C)c(=O)c2Cl)cc1 | inactive | inactive | inactive | inactive |  |  | inactive |  | inactive | inactive | inactive | inactive |  | inactive | inactive |  | inactive |  | inactive |  |
| CC(=O)[O-].CC(=O)[O-].O.O.[Zn+2] |  | inactive | inactive |  | inactive |  | inactive | inactive | inactive | inactive |  |  | inactive | inactive | inactive | inactive | inactive | inactive |  | inactive |
| NCCCNCCCN |  | inactive | inactive | inactive | inactive | inactive | inactive | 38.1 µM (active) | inactive | inactive | inactive | inactive | inactive | inactive | inactive | inactive | inactive | inactive |  | inactive |
